D2 antagonist: D2 dopamine receptor (human) antagonism; P14416; HEK293 TREx D2 cells, calcium flux, dopamine EC80; inhibition, % at 10 µM; 2% of 340,000 active; AID 485344; in the data active = inhibition above about 30%; inactive = below that, where a call was filed; note: 0% is about no effect
Target sequence (P14416 whole entry, looked up): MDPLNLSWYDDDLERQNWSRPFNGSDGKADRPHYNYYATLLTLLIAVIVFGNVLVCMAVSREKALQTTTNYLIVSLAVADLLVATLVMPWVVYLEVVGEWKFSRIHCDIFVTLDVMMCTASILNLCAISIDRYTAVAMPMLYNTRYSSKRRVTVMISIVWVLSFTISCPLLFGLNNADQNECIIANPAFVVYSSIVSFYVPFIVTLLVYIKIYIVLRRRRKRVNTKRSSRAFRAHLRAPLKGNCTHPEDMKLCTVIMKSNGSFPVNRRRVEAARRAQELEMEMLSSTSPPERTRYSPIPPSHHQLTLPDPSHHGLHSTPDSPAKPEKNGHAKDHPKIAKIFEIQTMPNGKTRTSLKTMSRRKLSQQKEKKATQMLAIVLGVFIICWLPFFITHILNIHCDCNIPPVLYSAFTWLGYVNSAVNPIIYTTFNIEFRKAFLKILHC
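In this primary screen, negative modulation is detected by tracking calcium flux after an EC80 dopamine challenge in inducible HEK293 T-REx D2 cells preexposed to test compound for 180 s.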
D2 PAM-1: D2 dopamine receptor (human) potentiation; potentiation, % at 10 µM; HEK293 T-REx D2, calcium flux, EC20 dopamine potentiation; 0.34% of 340,000 active;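 active = potentiation over 3 SD above the plate norm, cut at about 30% in these data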; note: 0% is about no effect
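Primary screen. Calcium kinetics in induced HEK293 T-REx D2 cells: compound pre-addition 180 s, EC20 dopamine, 180 s more.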
D2 ag-1: activates the human D2 dopamine receptor. P14416. HEK293 T-REx D2 cells, calcium flux agonist mode. activation, % at 2 µM. 0.53% of 340,000 active;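 active = activation over 3 SD above normal in the single-dose calcium agonist read, cut at about 30% in these data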; note: 0% is about no effect
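Tetracycline-induced HEK293 T-REx cells with force-coupled D2 receptor, plated overnight at 30 C, loaded with no-wash calcium dye. After a 10 s baseline, compound was pin-added and calcium flux read kinetically for 180 s; calcium rises flagged agonists.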
D2 PAM-2: positive allosteric modulators of human D2 dopamine receptor; P14416; potentiation, % (concentration not given with the values); DiscoveRx D2 beta-arrestin cells, luminescence, 90 min; 100% = 57 uM dopamine signal; AID 624464; 0.23% of 360,000 active; in the data active = potentiation above about 50%
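D2 cells co-treated with compound plus 50 nM dopamine (EC20) for 90 min at 37 deg C to detect potentiation. Beta-arrestin recruitment was read as enzyme-fragment luminescence after 1 h at ambient temperature. Full response was set by 57 uM dopamine.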
D2 ag-2: activates the human D2 dopamine receptor; P14416; DiscoveRx PathHunter D2 beta-arrestin, luminescence, 90 min; 100% = 57 uM dopamine signal; 0.084% of 360,000 active; activation, % (no concentration beside the values); in the data active = activation above about 40%
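Agonist mode: compounds alone added to overnight-plated D2 PathHunter cells for 90 min at 37 C, with 57 uM final dopamine (EC100) defining full response. Beta-arrestin recruitment detected by chemiluminescent reagent, read after 1 h at ambient temperature.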
Active calls of the source: *; ? = inconclusive; . = no result shown. Only some compounds are listed: those with a hit (about 2.4% of all), similar ones and a draw of the others.

SMILES	D2 antagonist	D2 PAM-1	D2 ag-1	D2 PAM-2	D2 ag-2
CC(C)(C)OC(=O)N1CCC(c2c(C(=O)NCCN3CCOCC3)cnn2-c2ccc(F)cc2)CC1	.	-9	0	.	.
Cc1nn(-c2ccccc2)c(C)c1C(=O)NCc1cccs1	-3	-3	0	3	-2
CC(=O)CC(C)(C)Nc1nc2cc([N+](=O)[O-])ccc2o1	-8	-15	0	-12	-4
CCCNC(=O)Cn1c(=O)/c(=C\c2ccc(-c3ccc([N+](=O)[O-])cc3)o2)s/c1=C\C(=O)C(C)(C)C	54*	-14	93*	7	-2
COc1ccc(CCNC(=O)CCN2C(=O)C3CC=CCC3C2=O)cc1OC (stereo not given)	64*	2	1	-6	-3
Cc1cc(-c2onc3ccc(Cl)cc23)ccc1O	1	0	-2	97*	?
CCCCC(=O)NCc1ccc2c(c1)cc(C)n2C	34*	-10	1	-11	-2
O=C(c1ccc(F)cc1)C1CCN(C(=S)Nc2ccc(F)cc2)CC1	47*	7	1	-14	-1
CC(CN1CCN(Cc2ccccc2)CC1)c1ccccc1 (stereo not given)	0	1	0	-64	-4
O=C(N/N=C/c1cccs1)c1c[nH]c2ccccc12	33*	-19	-1	-25	-4
Cc1cc(NC(=O)c2cccc(Oc3ccccc3)c2)n[nH]1	-12	74*	4	-5	-2
COc1cccc(CCNC(=O)c2cnc3sc(N4CCCCCC4)nn3c2=O)c1	.	5	0	.	.
O=C(NNC(=S)Nc1cccc(C(F)(F)F)c1)c1ccncc1	.	.	.	-27	-5
CCN(C(=O)C1CCCN(S(=O)(=O)c2c(C)noc2/C=C/N(C)C)C1)c1cccc(C)c1 (stereo not given)	.	3	0	.	.
CCOc1ccccc1/C=N/NC(=O)C[n+]1ccccc1	33*	-16	-1	-19	-5
COc1ccc(C)cc1S(=O)(=O)Nc1ccc(F)c(Cl)c1	32*	-1	0	28	-3
CCC1COCCS(=O)(=O)N1Cc1cccc(Cl)c1 (stereo not given)	47*	4	0	-5	-2
CCOC(=O)c1ccc(NC(=O)c2cc(=O)c3ccc(C)c(C)c3o2)cc1	.	3	0	.	.
CCOC(=O)c1c(NC(=S)NCc2ccccc2)sc2c1CCN(C(=O)OCC)C2	18	6	0	-4	-8
CCOC(=O)c1ccc(NC(=O)C2CCN(S(=O)(=O)Cc3ccccc3)CC2)cc1	.	11	0	.	.
Cc1c(C(=O)CN2CCSCC2)c2ccccc2n1C	4	-3	-2	-23	-2
CC1CCN(S(=O)(=O)c2ccc3c(ccn3CCC(=O)NCc3ccccc3F)c2)CC1	.	8	1	.	.
CC(=O)N1CCc2cc(C(=O)CN3CCN(c4cccc(Cl)c4)CC3)ccc21	73*	-16	54*	-13	10
C=CCc1cccc(/C=N/NC(=O)C(C)Nc2cccc(C)c2)c1O (stereo not given)	31*	-9	0	-12	-4
O=S(=O)(c1ccc(F)cc1)N1CCN(CC(O)COCc2cccs2)CC1 (stereo not given)	6	5	0	24	0
SMILES	D2 antagonist	D2 PAM-1	D2 ag-1	D2 PAM-2	D2 ag-2
Cc1cccc(-n2nnc(C(=O)NCc3ccccn3)c2N)c1	31*	-2	0	-7	1
CCSC1=N/C(=C\c2ccc(OC)cc2)C(=O)N1	1	12	0	-24	-2
COc1ccc(OCC(O)CN2CCN(c3ccc(OC)cc3)CC2)cc1 (stereo not given)	-6	8	2	-39	-5
Cc1ccc(OCC(=O)NCC2(N3CCOCC3)CCCCC2)cc1C	.	13	-2	.	.
CC(C)c1cccc(OCCN2CCCC2)c1	71*	-23	1	-23	6
O=C(c1ccc(F)cc1)C1CCN(C(=O)c2ccc(F)cc2)CC1	41*	1	0	1	-2

High-throughput results as filed in PubChem.
